# Potency and affinity values are given separately. Activity calls are given as the source filed them. A call without a number means that no potency is given here. How the calls were made is not given here.
# Test: PhoP regulon inhibitors in Salmonella Typhi, late-stage follow-up, GFP fluorescence, round 4, purified and synthesized compounds (AID 449743)
# Conditions: Salmonella Typhi PhoP-promoter GFP reporter, 4 h; series mostly up to 150 µM
row,Compound,outcome
1,N#Cc1ccc(CN2CCCN(C(=O)Nc3ccc(Cl)cc3)C2)cc1,inactive
2,O=C(Nc1ccc(Cl)cc1)N1CCN(Cc2ccccc2F)C1,inactive
3,O=C(Nc1ccc(Cl)cc1)N1CCCN(Cc2cccc(Br)c2)C1,inactive
4,S=C(NCc1ccc(Cl)cc1)Nc1cccc(Br)c1,inactive
5,S=C(NCc1ccc(Cl)cc1)Nc1ccc(I)cc1,inactive
6,S=C(NCc1ccc(Cl)cc1)NN1CCOCC1,inactive
7,CN1CCN(C(=S)NCc2ccc(Cl)cc2)CC1,inactive
8,FC(F)(F)c1ccc(NC(=S)NCc2ccc(Cl)cc2)cc1,inactive
9,S=C(NCc1ccc(Cl)cc1)Nc1ccccc1I,inactive
10,S=C(NCc1ccc(Cl)cc1)NC1CCCCC1,inactive
11,O=C(NC1CCCCC1)N1CCCN(Cc2ccccc2F)C1,inactive
12,S=C(NCc1ccccc1)NCc1ccc(Cl)cc1,inactive
13,FC(F)(F)c1ccccc1NC(=S)NCc1ccc(Cl)cc1,inactive
14,Cc1ccccc1NC(=O)N1CCCN(Cc2ccccc2F)C1,inactive
15,S=C(NCc1ccc(Cl)cc1)Nc1ccccn1,inactive
16,S=C(NCc1ccc(Cl)cc1)Nc1ccccc1Br,inactive
17,S=C(NCc1ccc(Cl)cc1)NC1CCOCC1,inactive
18,S=C(NCc1ccc(Cl)cc1)Nc1ccncn1,inactive
19,O=C(Nc1ccc(Cl)cc1)N1CCCN(Cc2cccc(F)c2)C1,inactive
